Consider 5 molecules from PubChem BioAssay (EPA / NIEHS).

Results filed as inconclusive are left out. Active and inactive are the calls of the source. The calls were made as follows: active = hit-call score of the fitted dose curve at least 0.9, where 1 is the maximum; inconclusive = response in the unintended direction; inactive = score below 0.9.

The experiment concerns guinea pig Dopamine Transporter (DAT), gene 100714898. As to the kind of experiment: NVS_TR_gDAT: NovaScreen (NVS) Transporter Assay for guinea pig Dopamine Transporter (DAT) (AID 2283369).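 Also: active compounds lower bound radioligand signal relative to DMSO.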 The procedure, abridged:
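Scintillation counts of filter-retained radioligand report binding to guinea pig striatal membranes after 2 h. Activity scored as signal loss relative to DMSO, first at 25 uM in duplicate, then in concentration series to 50 uM.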
As for `Oc1cccc(-c2ccccc2)c1`, the AC50 is 13.9 µM (active).
With `O=C1C=CC(=O)c2ccccc21`, the AC50 is 5.42 µM (active).
On the same count and under the same terms, the same measure for `Cc1ccccc1OP(=O)(Oc1ccccc1)Oc1ccccc1`: 13.9 µM (active).
Still for that read-out and setting: the value for `N#CCCC(Br)(C#N)CBr` (stereo not given) was 7.56 µM (active).
As to `CC(C)(C)c1ccccc1O`, the outcome was inactive.

The term AC50 denotes the midpoint of the concentration-response curve, whichever way the signal moves.
